# Reference: paper PMC11062922 (Nature Chemical Biology, 2023)
# Where two headings read alike, the source gives them in different places.
# Assays:
# Parameters in all cases: species or system human, MV4-11 + K-562 + COLO205 + SK-N-BE2 + OVCAR-8
# ACVR2B = conditions: read-out: apparent Kd, compound concentrations: 100 nM and 1000 nM (sheet 'Samples'), n = 1
# PI4KB = conditions: read-out: apparent Kd; compound concentrations: 100 nM and 1000 nM (sheet 'Samples'), CATDS: 0.57979233132980301; n = 1
# ACVR1B = conditions: read-out: apparent Kd; compound concentrations:100 nM and 1000 nM (sheet 'Samples'); n = 1
# PRKD2 = conditions: read-out: apparent Kd; compound concentrations:100 nM and 1000 nM (sheet 'Samples'); n = 1
# PRKD3 = conditions: read-out: apparent Kd; compound concentrations:100 nM and 1000 nM (sheet 'Samples'); n = 1
# DCTPP1 = conditions: read-out: apparent Kd; compound concentrations: 100 nM and 1000 nM (sheet 'Samples'), CATDS: 0.10861575043791701; n = 1
# EGFR = conditions: read-out: apparent Kd; compound concentrations: 100 nM and 1000 nM (sheet 'Samples'), CATDS: 0.49201381458362498; n = 1
# EPHA5 = conditions: read-out: apparent Kd; compound concentrations: 100 nM and 1000 nM (sheet 'Samples'), CATDS: 0.108805216819128; n = 1
# EPHB4 = conditions: read-out: apparent Kd; compound concentrations: 100 nM and 1000 nM (sheet 'Samples'), CATDS: 0.19010178021007501; n = 1
# PRKD1 = conditions: read-out: apparent Kd; compound concentrations: 100 nM and 1000 nM (sheet 'Samples'), CATDS: 0.12094331971113; n = 1
# RET = conditions: read-out: apparent Kd, compound concentrations: 100 nM and 1000 nM (sheet 'Samples'), n = 1
# ADCK1 = conditions: read-out: apparent Kd; compound concentrations: 100 nM and 1000 nM (sheet 'Samples'), CATDS: 9.92203055838001E-2; n = 1
# AKT1 = conditions: read-out: apparent Kd; compound concentrations: 100 nM and 1000 nM (sheet 'Samples'), CATDS: 2.85422229355832E-2; n = 1
# AKT2 = conditions: read-out: apparent Kd; compound concentrations: 100 nM and 1000 nM (sheet 'Samples'), CATDS: 2.77493450407107E-2; n = 1
# CDC42BPG = conditions: read-out: apparent Kd; compound concentrations: 100 nM and 1000 nM (sheet 'Samples'), CATDS: 4.9906722196616002E-2; n = 1
# CLK1 = conditions: read-out: apparent Kd; compound concentrations: 100 nM and 1000 nM (sheet 'Samples'), CATDS: 3.0057021324399399E-2; n = 1
# CLK4 = conditions: read-out: apparent Kd; compound concentrations: 100 nM and 1000 nM (sheet 'Samples'), CATDS: 3.6459308399585902E-2; n = 1
# CSNK1A1 = conditions: read-out: apparent Kd; compound concentrations: 100 nM and 1000 nM (sheet 'Samples'), CATDS: 2.8495259280969999E-2; n = 1
# CSNK2A1;CSNK2A3 = conditions: read-out: apparent Kd; compound concentrations: 100 nM and 1000 nM (sheet 'Samples'), CATDS: 2.5783405582401799E-2; n = 1
# HSP90AA1 = conditions: read-out: apparent Kd; compound concentrations: 100 nM and 1000 nM (sheet 'Samples'), CATDS: 2.5840975218280202E-2; n = 1
# IARS = conditions: read-out: apparent Kd; compound concentrations: 100 nM and 1000 nM (sheet 'Samples'), CATDS: 2.4824684596515999E-2; n = 1
# ILK = conditions: read-out: apparent Kd; compound concentrations: 100 nM and 1000 nM (sheet 'Samples'), CATDS: 2.4595530906688499E-2; n = 1
# LATS1 = conditions: read-out: apparent Kd; compound concentrations: 100 nM and 1000 nM (sheet 'Samples'), CATDS: 4.0745202540463502E-2; n = 1
# MAPK11 = conditions: read-out: apparent Kd; compound concentrations: 100 nM and 1000 nM (sheet 'Samples'), CATDS: 3.2120600016528701E-2; n = 1
# MAPK14 = conditions: read-out: apparent Kd; compound concentrations: 100 nM and 1000 nM (sheet 'Samples'), CATDS: 2.84299118528781E-2; n = 1
# MELK = conditions: read-out: apparent Kd; compound concentrations: 100 nM and 1000 nM (sheet 'Samples'), CATDS: 2.8403307321335999E-2; n = 1
# PKN1 = conditions: read-out: apparent Kd; compound concentrations: 100 nM and 1000 nM (sheet 'Samples'), CATDS: 3.7770198987071901E-2; n = 1
# PKN2 = conditions: read-out: apparent Kd; compound concentrations: 100 nM and 1000 nM (sheet 'Samples'), CATDS: 2.64555223020508E-2; n = 1
# PRKACA = conditions: read-out: apparent Kd; compound concentrations: 100 nM and 1000 nM (sheet 'Samples'), CATDS: 4.8150008864783198E-2; n = 1
# PRKACB = conditions: read-out: apparent Kd; compound concentrations: 100 nM and 1000 nM (sheet 'Samples'), CATDS: 3.8489694396370601E-2; n = 1
# PRKCA = conditions: read-out: apparent Kd; compound concentrations: 100 nM and 1000 nM (sheet 'Samples'), CATDS: 2.8417130340745399E-2; n = 1
# PRKCD = conditions: read-out: apparent Kd; compound concentrations: 100 nM and 1000 nM (sheet 'Samples'), CATDS: 2.7001587668499999E-2; n = 1
# PRKG1 = conditions: read-out: apparent Kd; compound concentrations: 100 nM and 1000 nM (sheet 'Samples'), CATDS: 5.7321528324025303E-2; n = 1
# PYGL = conditions: read-out: apparent Kd; compound concentrations: 100 nM and 1000 nM (sheet 'Samples'), CATDS: 2.4948391152713498E-2; n = 1
# RIOK2 = conditions: read-out: apparent Kd; compound concentrations: 100 nM and 1000 nM (sheet 'Samples'), CATDS: 4.2618907121449799E-2; n = 1
# ROCK1 = conditions: read-out: apparent Kd; compound concentrations: 100 nM and 1000 nM (sheet 'Samples'), CATDS: 5.0643849743389702E-2; n = 1
# ROCK2 = conditions: read-out: apparent Kd; compound concentrations: 100 nM and 1000 nM (sheet 'Samples'), CATDS: 5.2344501044754001E-2; n = 1
# RPS6KB1 = conditions: read-out: apparent Kd; compound concentrations: 100 nM and 1000 nM (sheet 'Samples'), CATDS: 2.7290145261830101E-2; n = 1
# SYK = conditions: read-out: apparent Kd; compound concentrations: 100 nM and 1000 nM (sheet 'Samples'), CATDS: 2.51844401612667E-2; n = 1
# T10 = tested on: T1, T10; conditions: read-out: apparent Kd; compound concentrations: 100 nM and 1000 nM (sheet 'Samples'), CATDS: 2.6247989636004901E-2; n = 1
# T1 construct: gene NAT10
# BCR = conditions: read-out: apparent Kd; compound concentrations: 100 nM and 1000 nM (sheet 'Samples'), CATDS: 0.117591173693898; n = 1
# EPHA1 = conditions: read-out: apparent Kd; compound concentrations: 100 nM and 1000 nM (sheet 'Samples'), CATDS: 0.1160485900451; n = 1
# GAK = conditions: read-out: apparent Kd; compound concentrations: 100 nM and 1000 nM (sheet 'Samples'), CATDS: 9.8647992016736893E-2; n = 1
# JAK2 = conditions: read-out: apparent Kd; compound concentrations: 100 nM and 1000 nM (sheet 'Samples'), CATDS: 0.147380455866959; n = 1
# RIPK2 = conditions: read-out: apparent Kd; compound concentrations: 100 nM and 1000 nM (sheet 'Samples'), CATDS: 0.19291932694362501; n = 1
# RIPK3 = conditions: read-out: apparent Kd; compound concentrations: 100 nM and 1000 nM (sheet 'Samples'), CATDS: 8.1688105237549893E-2; n = 1
# SIK2 = conditions: read-out: apparent Kd; compound concentrations: 100 nM and 1000 nM (sheet 'Samples'), CATDS: 9.6722651513250199E-2; n = 1
structure (smiles),measurement,setting,value
CNc1ncnc2[nH]ncc12 [SKF-18355],potency estimated from few doses,ACVR2B; CATDS: 0.43951319986121201,1910 nM
same,potency estimated from few doses,PI4KB,1080 nM
Cc1cccc(-c2cc(Nc3ccncc3)c3ccccc3n2)n1 [GSK223675A],potency estimated from few doses,ACVR1B,21.7 nM
same,potency estimated from few doses,PRKD2,293 nM
same,potency estimated from few doses,PRKD3,590 nM
COc1cc2ncnc(Nc3cccc(Cl)c3F)c2cc1O[C@H]1CC[C@@]2(CC1)NCCNC2=O [BI00113608],potency estimated from few doses,ACVR2B; CATDS: 0.10934684571165,1660 nM
same,potency estimated from few doses,DCTPP1,1700 nM
same,potency estimated from few doses,EGFR,85.3 nM
same,potency estimated from few doses,EPHA5,1690 nM
same,potency estimated from few doses,EPHB4,421 nM
same,potency estimated from few doses,PRKD1,1220 nM
same,potency estimated from few doses,RET; CATDS: 0.16960231572365,534 nM
CN(C)CCNS(=O)(=O)c1ccc(-c2ccnc3[nH]ccc23)cc1 [GSK977620A],potency estimated from few doses,ADCK1,145 nM
same,potency estimated from few doses,AKT1,1480 nM
same,potency estimated from few doses,AKT2,1600 nM
same,potency estimated from few doses,CDC42BPG,449 nM
same,potency estimated from few doses,CLK1,1300 nM
same,potency estimated from few doses,CLK4,827 nM
same,potency estimated from few doses,CSNK1A1,1490 nM
same,potency estimated from few doses,CSNK2A1;CSNK2A3,1990 nM
same,potency estimated from few doses,HSP90AA1,1980 nM
same,potency estimated from few doses,IARS,2250 nM
same,potency estimated from few doses,ILK,2330 nM
same,potency estimated from few doses,LATS1,658 nM
same,potency estimated from few doses,MAPK11,1100 nM
same,potency estimated from few doses,MAPK14,1500 nM
same,potency estimated from few doses,MELK,1500 nM
same,potency estimated from few doses,PKN1,768 nM
same,potency estimated from few doses,PKN2,1840 nM
same,potency estimated from few doses,PRKACA,479 nM
same,potency estimated from few doses,PRKACB,738 nM
same,potency estimated from few doses,PRKCA,1500 nM
same,potency estimated from few doses,PRKCD,1730 nM
same,potency estimated from few doses,PRKG1,352 nM
same,potency estimated from few doses,PYGL,2220 nM
same,potency estimated from few doses,RIOK2,602 nM
same,potency estimated from few doses,ROCK1,437 nM
same,potency estimated from few doses,ROCK2,412 nM
same,potency estimated from few doses,RPS6KB1,1680 nM
same,potency estimated from few doses,SYK,2150 nM
same,potency estimated from few doses,T10,1890 nM
Fc1cc(Cl)ccc1Nc1ccnc2cc(-c3ccc(CN4CCSCC4)o3)ccc12 [GW560106X],potency estimated from few doses,ACVR2B; CATDS: 8.8140626462379107E-2,1650 nM
same,potency estimated from few doses,BCR,830 nM
same,potency estimated from few doses,EPHA1,853 nM
same,potency estimated from few doses,GAK,1220 nM
same,potency estimated from few doses,JAK2,547 nM
same,potency estimated from few doses,RET; CATDS: 0.12743524996908201,710 nM
same,potency estimated from few doses,RIPK2,357 nM
same,potency estimated from few doses,RIPK3,2080 nM
same,potency estimated from few doses,SIK2,1290 nM
